Experimental data from the supplement of paper PMC6555819.

Legend:
Assay in all cases: PBM binding z-score (relative to random genomic background probes); higher = stronger binding; sequences stand for … in GC…GCGATTGACAGCGTAGAATGAAGG
[1] = system: RARb homodimer (NR concentration 270 nM)
In short: (§1)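 Binding z-scores were set against random background probes. The data came from custom Agilent 4×180K protein-binding microarrays carrying double-stranded probes with 34-nt variable regions, incubated 1 h with ligand-free nuclear receptor dimers. Partner-specific antibodies detected binding, and scanned fluorescence was regression-normalized.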

[2] = system: RARg:RXRa (NR concentration 270 nM, RXRa partner concentration 90 nM)
In short: as §1

[3] = system: RARg homodimer (NR concentration 270 nM)
In short: as §1

[4] = system: RXRa DBDmut IVT, anti-RXR (DBD mutation: RXRa K156A/R161A, NR concentration 90 nM)
In short: as §1

[5] = system: RXRa homodimer (NR concentration 180 nM)
In short: as §1

[6] = system: THRa:RXRa (NR concentration 90 nM, RXRa partner concentration 90 nM)
In short: as §1

[7] = system: THRa homodimer (NR concentration 90 nM)
In short: as §1

[8] = system: VDR homodimer (NR concentration 270 nM)
In short: as §1

Sequence	PBM binding z-score [1]	PBM binding z-score [2]	PBM binding z-score [3]	PBM binding z-score [4]	PBM binding z-score [5]	PBM binding z-score [6]	PBM binding z-score [7]	PBM binding z-score [8]
CCTACTGGGCTAAGGTCATTGATCAGTCAAAGCA	3.59	4.14	3.51	1.83	4.07	3.95	4.04	2.94
CTCGAAAGGTCGGTTGAGGTGAGTACACGGATAA	2.53	2.89	2.79	0.908	2.34	5.21	1.47	1.71
TCTGCTAGGTCAGTTGTTCAGCTAACGAGCTGCC	2.19	2.19	3.35	0.434	0.641	1.25	0.158	-0.531
CCGACTTGGGCATAAGGTTACCATAAGCCAGCCC	0.962	0.45	0.236	-0.0632	0.906	1.84	1.27	-0.535
CCTACTGGGCCATCAGCTCATTGATATCAACGTT	-0.431	-0.217	0.0511	-0.384	-0.717	-0.526	-0.399	-0.517
CCTACTGGGGCATCAGGTCATTGATATCAACGTT	2.89	2.6	2.39	0.331	1.87	3.19	2.71	2.06
TCAGACAGGTGAAGGTAACTGAGGTACGCAGTCG	0.685	0.664	0.586	1.05	1.18	1.31	0.494	-0.194
TCGAGTAGGTTACCAATGGGGCATTCAACTTTCT	1.11	1.49	0.547	0.496	1.01	0.551	-0.246	-0.194
CGTCAAAGTTCAACTAAGGCAACGTAAAGCACGC	4.17	5.79	6.64	4.64	5.05	4.74	0.241	3.68
GCTAGCAGGCCATTTGGGTAACTCAATGACGGGC	-0.555	-0.388	-0.283	-0.499	-0.0687	-0.0773	-0.78	-0.461
ACGAGTTGGTCAGCTGAGGTCACACACAATTCGG	4.17	4.17	4.27	1.82	4	4.77	4.97	4.4
TCATTTAGGTAAACAGGTGAAAGTCCGTAAGTTA	1.09	0.646	0.406	1.59	0.903	1.52	1.13	0.754
TCATATAGGTAAAGCTGAAAGTCGAACGATATGA	-0.67	0.267	0.377	0.431	0.587	-0.286	-1.16	-0.537
TCTCGGAGGACACGACAGGTCAGAGCTCGACATC	2.87	2.35	3.16	0.685	1.41	2.96	1.04	0.677
TAGCGTAGGTCATTGGGCCAGTATAGTACGCATC	2.8	3.98	4.08	0.868	3.6	2.08	-0.396	0.725
TCTTGTAGATCAGCAGGTTATGAAAGCTGGCCAA	-0.0555	-0.168	-0.428	0.64	0.311	0.276	-0.466	-0.405
GCTCGTAGGACAAGGTCAGAGCTTTGTCCGTAGA	2.93	2.95	3.49	0.281	2.55	2.64	0.975	0.106
GTACCAAGGTGAATAGGTCGTTGAGGAGTAGGCG	1.97	2.83	1.46	-0.482	1.63	1.76	0.714	0.676
CCTAGTTGGTCAGGAGGTCACAGACCGGATATGA	4.29	5.27	4.13	0.184	5.2	3.57	2.15	2.05
CCTATTGGGCCACGAAAGGTCATTGATTCAGTGA	4.4	4.95	4.66	0.751	5.29	4.08	0.834	2.26
AGAACGAGGGCAATGAGTTGATTGCACGGGTGGC	0.636	0.81	1.23	1.88	0.475	0.794	-0.344	3
TCTAGCAGGCCAGAGGCTCACTCAAGAGGTACGG	-0.995	-0.48	-0.695	-0.462	-0.277	-0.767	-1.59	-1.07
ATCTCTAGGTAACCGAGTTCAGTGAATGCCGAAC	1.31	0.6	0.669	1.39	0.704	1.72	0.663	4.05
ACTCGAAGGACAAAGGTCAGAGCTACGCCAGTGA	4.53	5.85	4.94	0.729	4.69	3.02	0.499	0.565
TCATATAGGTAAATGCTAGGTCAAAGTCCGATCT	2.75	2.52	1.58	1.72	2	2.96	1.76	1.35
GCAGACAGGTGAAACGCAGGTAAATCAGGGTGGC	0.00843	0.816	-0.0582	-0.477	0.544	1.23	-0.537	-0.336
GCTTACGGGTCAAAGGTTATAGAATGAATAGAAT	3.44	6.87	5.16	2.45	9.56	3.89	0.468	1.96
ATCTCTAGGTAACAATTTCAGTGAAAGAGAGGAC	0.316	0.547	0.814	0.235	0.51	1.06	0.784	0.542
